Experimental data reported in PubChem BioAssay (NCI).
This is part of a sample that, as a whole, favours compounds with a hit. Of some 83,000 tested, about 20% had one in any assay.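 Plates (96-well) were seeded with cells, treated with compound at one concentration, and incubated for 48 hours before percent growth was determined.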 The source made the active and inactive calls. How the source made its calls: active means growth percent below 10; inactive means the rest.

Test system: MDA-MB-468 breast
Experiment: NCI-60 one-dose screen, 48 h (100 = growth as untreated, 0 = no growth, -100 = all killed)
Conditions: 10 µM unless noted

SMILES | growth
O=C1NC(=O)c2cc([N+](=O)[O-])ccc21 | 96.1% (inactive)
COc1cc(/C=C/c2cc(/C=C/c3ccc(O)c(OC)c3)n(C(N)=O)n2)ccc1O | -14.3% (active)
Cn1c(=O)cc2c3c(c(NCCCO)ccc31)C(=O)c1ccccc1-2 | 39.8% (inactive)
O=c1c2cc(F)ccc2sc2c(NCCN3CCOCC3)nc3ccccc3c12 | 71.3% (inactive)
Cc1nc(N/N=C/c2cn(-c3ccccc3)nc2-c2cc3ccccc3oc2=O)sc1N=Nc1ccccc1 | 89.7% (inactive)
COc1ccc(-n2c(C)cc(-c3ccccc3)c2C)cc1 | -6.9% (active)
CC(C)(CCN=C(N)Nc1ccccn1)c1ccc(C(F)(F)F)cc1 | 3.96% (active)
CC[C@@]1(O)C(=O)OCc2c1cc1n(c2=O)Cc2c-1nc1ccccc1c2/C=N/OC(C)(C)C | -44.5% (active)
C=CCc1cc(C(C)=O)cc(OC)c1O | 90.6% (inactive)
CCN1C(=O)N(CC)C2C1NN=c1s/c(=C\c3ccc(F)cc3)c(=O)n12 (stereo not drawn) | 11.9% (inactive)
O=c1nc(N2CCOCC2)oc2c(-c3cccc4ccccc34)cccc12 | 76.5% (inactive)
NC(N)=NS(=O)(=O)c1ccc(NC2=C(I)C(=O)c3ncccc3C2=O)cc1 | 94.1% (inactive)
CCCCN(CCCC)C(=O)[C@H](CC)[C@@H]1CC[C@@H](C)[C@@H]([C@H](C)[C@@H](O)[C@@H](C)C(=O)[C@H](CC)C2O[C@]3(C=C[C@@H](O)[C@]4(CC[C@@](C)([C@H]5CC[C@](O)(CC)[C@H](C)O5)O4)O3)[C@H](C)C[C@@H]2C)O1 (stereo partly drawn) | -22.1% (active)
